Test results reported in PubChem BioAssay (NCI).
About 83,000 compounds went through this panel and 20% of them were active in at least one assay; those are over-represented in the sample as a whole.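 Results are percent growth after 48 hours of single-concentration exposure. 100 means growth as in untreated cells, lower positive values show inhibition; negative values down to -100 show cell death.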 Calls of active or inactive are those of the source. The calls were made as follows: active = growth percent below 10; inactive = the rest.

The compounds below were run on HT29 colon (assay: NCI-60 one-dose screen, 48 h (100 = growth as untreated, 0 = no growth, -100 = all killed)). Conditions: 10 µM unless noted.

Structure (SMILES)	growth
COc1ccc(Sc2ccc3[nH]c(=O)nc(N)c3c2)cc1	106% (inactive)
CCN1C(=O)C2(Nc3ccccc3S2)c2cc(C)ccc21 (centres undefined)	107% (inactive)
CCOC(=O)c1cn2c3c(cc(F)cc3c1=O)C(CC)c1ccccc1C2 (centres undefined)	95.9% (inactive)
Cc1nn(CC(=O)O)c2c1C(=O)CC(C)(C)C2	108% (inactive)
O=C1/C(=C/c2ccc(Oc3ccccc3)cc2)N=C(c2ccccc2)N1CCc1cccs1	35% (inactive)
COc1cccc(C2C3=C(COC3=O)N(CCO)c3cc4c(cc32)OCO4)c1 (centres undefined)	0.226% (active)
COc1ccc2c(c1)c(=O)oc1c(C)c(OCC(C)=O)ccc12	103% (inactive)
CC1=C(C/C=C(\C)CCC[C@H](C)CCC[C@H](C)CCCC(C)C)C(=O)c2ccccc2C1=O	105% (inactive)
O=S(=O)(OCCO)c1ccccc1	98.9% (inactive)
COc1ccc(-c2nc3sccn3c2/C=C/C(=O)c2cc(OC)c(OC)c(OC)c2)cc1OC	4.2% (active)
Cc1nc(NN)c([N+](=O)[O-])c(NN)n1	108% (inactive)
COc1cc(/C=C2\C(=O)N(c3c(Cl)cccc3Cl)c3ccccc32)cc(OC)c1O	22.6% (inactive)
COc1cc(C2C3=C(COC3=O)N(CCO)c3cc4c(cc32)OCO4)cc(OC)c1O (centres undefined)	8.44% (active)
COc1ccccc1CNCCCCCCCCCCCCN1C(=O)c2ccc3c4c(ccc(c24)C1=O)C(=O)N(CCCCCCCCCCCCNCc1ccccc1OC)C3=O	53.4% (inactive)
CCCCCCCCCCCCCCCC[N+]1(C)CCOCC1	1.36% (active)
Cn1cc(C(=O)NCCC(=N)N)cc1NC(=O)CN=C(N)N	107% (inactive)
Nc1cccc2c(=S)c3ccccc3[nH]c12	117% (inactive)
CCN1CCN(c2nc3ccccc3c3c(=O)c4cc(F)ccc4sc23)CC1	28% (inactive)
Cc1ccc(N(CSc2ccc(Cl)cc2)CSc2ccc(Cl)cc2)cc1	74.7% (inactive)

Structure (SMILES)	growth
O=C1C(Cl)=C(NCCCN2CCOCC2)C(=O)c2ccccc21	93.7% (inactive)
O=[N+]([O-])c1ccc(O)c2ncccc12	81% (inactive)
O=C(Nc1ccccc1)Oc1cccc2cccnc12	28.5% (inactive)
Cc1ccc(C)c2c1sc1nc3nc4sc5ccccc5n4c(=N)c3c(=O)n12	104% (inactive)
O=C(c1ccccc1)C(Br)C(Br)c1cccc([N+](=O)[O-])c1 (centres undefined)	-42.4% (active)
COc1cc(/C=C2\C(=O)Nc3ccccc32)cc(OC)c1O	75.7% (inactive)
O=c1ccc2ccccc2o1	102% (inactive)
Cc1nc(-c2ccccc2)cc2c(O)c(C(=O)N/N=C/Cc3ccccc3)[nH]c(=O)c12	93.8% (inactive)
CN1CCc2cccc3c2C1Cc1ccc(O)c(O)c1-3 (centres undefined)	76.2% (inactive)
COc1cccc(C2C3=C(COC3=O)N(CCO)c3cc4c(cc32)CCC4)c1 (centres undefined)	-28.2% (active)
COc1cc(CNCCCN2C(=O)c3ccc4c5c(ccc(c35)C2=O)C(=O)N(CCCNCc2cc(OC)c(OC)c(OC)c2)C4=O)cc(OC)c1OC	-47.6% (active)
O=C1C=CC(=O)N1CCCCCCCCCCN1C(=O)C=CC1=O	63.2% (inactive)
CCCCC/C=C\C/C=C/CCCCCCCCNC(=O)Nc1ccc([N+](=O)[O-])cc1	60.7% (inactive)
Clc1ccc(C2=NN(c3ccccc3)[C@H](c3cn(-c4ccccc4)nc3-c3ccccc3)C2)cc1	94.6% (inactive)
OB(O)c1ccccc1	101% (inactive)
COc1cccc2c(=O)c3c(sc12)c(NCCN(C)C)nc1ccccc13	3.18% (active)
O=C(N/N=C/c1ccc(F)cc1)c1[nH]c2ccc(I)cc2c1-c1ccccc1	12.5% (inactive)
COc1ccc(-c2nc3sc(C)cn3c2/C=C/C(=O)c2cc(OC)c(OC)c(OC)c2)cc1	60.1% (inactive)

The compounds below were run on SNB-75 CNS in the same assay as above. Conditions: 10 µM unless noted.

Structure (SMILES)	growth
COc1ccc(Sc2ccc3[nH]c(=O)nc(N)c3c2)cc1	91.3% (inactive)
CCN1C(=O)C2(Nc3ccccc3S2)c2cc(C)ccc21 (centres undefined)	76.2% (inactive)
CCOC(=O)c1cn2c3c(cc(F)cc3c1=O)C(CC)c1ccccc1C2 (centres undefined)	92.3% (inactive)
Cc1nn(CC(=O)O)c2c1C(=O)CC(C)(C)C2	86.8% (inactive)
O=C1/C(=C/c2ccc(Oc3ccccc3)cc2)N=C(c2ccccc2)N1CCc1cccs1	63.2% (inactive)
COc1cccc(C2C3=C(COC3=O)N(CCO)c3cc4c(cc32)OCO4)c1 (centres undefined)	-19.9% (active)
COc1ccc2c(c1)c(=O)oc1c(C)c(OCC(C)=O)ccc12	108% (inactive)
CC1=C(C/C=C(\C)CCC[C@H](C)CCC[C@H](C)CCCC(C)C)C(=O)c2ccccc2C1=O	95.1% (inactive)
O=S(=O)(OCCO)c1ccccc1	75% (inactive)
COc1ccc(-c2nc3sccn3c2/C=C/C(=O)c2cc(OC)c(OC)c(OC)c2)cc1OC	-8.25% (active)
Cc1nc(NN)c([N+](=O)[O-])c(NN)n1	114% (inactive)
COc1cc(/C=C2\C(=O)N(c3c(Cl)cccc3Cl)c3ccccc32)cc(OC)c1O	61.7% (inactive)
COc1cc(C2C3=C(COC3=O)N(CCO)c3cc4c(cc32)OCO4)cc(OC)c1O (centres undefined)	-11.3% (active)
COc1ccccc1CNCCCCCCCCCCCCN1C(=O)c2ccc3c4c(ccc(c24)C1=O)C(=O)N(CCCCCCCCCCCCNCc1ccccc1OC)C3=O	-13.3% (active)
CCCCCCCCCCCCCCCC[N+]1(C)CCOCC1	11.7% (inactive)
Cn1cc(C(=O)NCCC(=N)N)cc1NC(=O)CN=C(N)N	88.9% (inactive)
Nc1cccc2c(=S)c3ccccc3[nH]c12	94.6% (inactive)
CCN1CCN(c2nc3ccccc3c3c(=O)c4cc(F)ccc4sc23)CC1	39.7% (inactive)
Cc1ccc(N(CSc2ccc(Cl)cc2)CSc2ccc(Cl)cc2)cc1	106% (inactive)

Structure (SMILES)	growth
O=C1C(Cl)=C(NCCCN2CCOCC2)C(=O)c2ccccc21	78.3% (inactive)
O=[N+]([O-])c1ccc(O)c2ncccc12	84.1% (inactive)
O=C(Nc1ccccc1)Oc1cccc2cccnc12	83% (inactive)
Cc1ccc(C)c2c1sc1nc3nc4sc5ccccc5n4c(=N)c3c(=O)n12	73.7% (inactive)
O=C(c1ccccc1)C(Br)C(Br)c1cccc([N+](=O)[O-])c1 (centres undefined)	80.9% (inactive)
COc1cc(/C=C2\C(=O)Nc3ccccc32)cc(OC)c1O	23.1% (inactive)
O=c1ccc2ccccc2o1	89.4% (inactive)
Cc1nc(-c2ccccc2)cc2c(O)c(C(=O)N/N=C/Cc3ccccc3)[nH]c(=O)c12	90.7% (inactive)
CN1CCc2cccc3c2C1Cc1ccc(O)c(O)c1-3 (centres undefined)	83.6% (inactive)
COc1cccc(C2C3=C(COC3=O)N(CCO)c3cc4c(cc32)CCC4)c1 (centres undefined)	-19.2% (active)
COc1cc(CNCCCN2C(=O)c3ccc4c5c(ccc(c35)C2=O)C(=O)N(CCCNCc2cc(OC)c(OC)c(OC)c2)C4=O)cc(OC)c1OC	-97.2% (active)
O=C1C=CC(=O)N1CCCCCCCCCCN1C(=O)C=CC1=O	95.7% (inactive)
CCCCC/C=C\C/C=C/CCCCCCCCNC(=O)Nc1ccc([N+](=O)[O-])cc1	103% (inactive)
Clc1ccc(C2=NN(c3ccccc3)[C@H](c3cn(-c4ccccc4)nc3-c3ccccc3)C2)cc1	97% (inactive)
OB(O)c1ccccc1	101% (inactive)
COc1cccc2c(=O)c3c(sc12)c(NCCN(C)C)nc1ccccc13	-5.46% (active)
O=C(N/N=C/c1ccc(F)cc1)c1[nH]c2ccc(I)cc2c1-c1ccccc1	51.7% (inactive)
COc1ccc(-c2nc3sc(C)cn3c2/C=C/C(=O)c2cc(OC)c(OC)c(OC)c2)cc1	55.8% (inactive)
